Data as given in PubChem BioAssay (Tox21).
Inconclusive results are not listed. Unmarked numbers belong to inactive results. Calls of active or inactive are those of the source. The call rests on the fitted dose curve; in most records, active means well fitted cell-killing curve with a large enough effect in the repeat runs; inconclusive means weak or mixed curves, or effect the other way; inactive means flat fitted curve, though single readings scatter.

Test: Nuclear factor erythroid 2-related factor 2/antioxidant responsive element (Nrf2/ARE) small molecule agonists: qHTS cell viability counter screen in human keratinocytes (AID 1919968); further: nearly all actives have a fitted effect of over 55% in size
Conditions: KeratinoSens HaCaT ARE cells viability, CellTiter-Fluor, 24 h; series mostly up to 92.4 µM; activity change, negative = cytotoxicity: at the top concentration
Text: U.S. Tox21 Program National Center for Advancing Translational Sciences [NCATS] Division of Preclinical Innovation [DPI] U.S. Environmental Protection Agency [EPA] National Institutes of Environmental Health Sciences [NIEHS] National Toxicology Program [NTP] U.S. Food and Drug Administration [FDA] Tox21 Assay Overview: Oxidative stress has been implicated in the pathogenesis of a variety of diseases ranging from cancer to neurodegeneration. The antioxidant response element (ARE) signaling pathway plays an important role in the amelioration of oxidative stress. The KeratinoSens (Givaudan, Switzerland) is an in vitro test method which quantifies luciferase induction as a measure of activation of Keap1-Nrf2-antioxidationt/electrophile response element (ARE) dependant pathway in HaCaT human keratinocytes stably transfected with a selectable plasmid. The KeratinoSens assay is a cell-based assay with a reporter cell line to detect potential skin sensitizers by their ability to induce the Nrf2/ARE-response. The activation of the report gene under culture conditions can be detected by ONE-Glo Luciferase Assay System (Promega, Madison, WI). This cell line has been used to screen the Tox21 10K compound library to identify agonists that induce oxidative stress. The cytotoxicity of the Tox21 compound library against the KS-ARE cell line was tested in parallel by measuring the cell viability using CellTiter- Fluor assay system (Promega, Madison, WI) in the same wells.
Tox21 Assay Protocol Summary: HaCaT derived cell line KeratinoSens were dispensed at 1,500 cells/5uL/well in 1536-well white wall/solid bottom plates using a Multidrop Combi (ThermoFisher Scientific, Waltham, MA) dispenser. After the assay plates were incubated at 37 C/5% CO2 for 5 h, 23 nL of compounds dissolved in DMSO, positive controls or DMSO only was transferred to the assay plate by a pintool workstation (Kalypsys, San Diego, CA). The plates were incubated at 37 C/5% CO2 for 23 h, followed by addition of 1uL/well of CellTiter-Fluor reagent into the assay plates using a Flying Reagent Dispenser (Aurora Discovery, San Diego, CA) for cell viability readout that measures cytotoxicity. After 1 h incubation at 37 C/5% CO2 the fluorescence intensity was measured using a ViewLux (PerkinElmer, Shelton, CT) plate reader.
On the % scale 0 is the no-effect control and ±100 the full control effect; potency means the concentration at half of the fitted maximal effect.

Question: Which “activity change, negative = cytotoxicity” value does the source give for `O=P(c1ccccc1)(c1ccccc1)c1ccccc1` here?
Answer: -5.02%

Question: For `CC=O`, which Potency is on record?
Answer: 28.6 µM (active)

Question: For `O=[N+]([O-])c1cccc(C(F)(F)F)c1`, which “activity change, negative = cytotoxicity” value is on record?
Answer: 0.072%

Question: With `O=C1NC2CCCCN2C12CCN(CCCN1c3ccccc3CCc3ccc(Cl)cc31)CC2` (stereo not given) as the compound, how does the Potency read?
Answer: 29.8 µM (active)

Question: With `O=C1CCCN1C1CCCCC1` as the compound, how does the “activity change, negative = cytotoxicity” value read?
Answer: 1.57%

Question: For `CC(=O)Nc1cccc(N)c1`, which “activity change, negative = cytotoxicity” value is on record?
Answer: 2.87%

Question: Which “activity change, negative = cytotoxicity” value does the source give for `COc1ccccc1N1CCN(CC(O)COc2cccc3ccccc23)CC1` (stereo not given) here?
Answer: -8.94% [at 42.5 µM]

Question: With `CCCCOCC(C)OCC(C)O` (stereo not given) as the compound, how does the “activity change, negative = cytotoxicity” value read?
Answer: 0.27%

Question: With `COCc1nnc(-c2ccc[n+]([O-])c2)n1-c1c(Cl)c(Cl)cc2[nH]c(=O)c(=O)[nH]c12` as the compound, how does the “activity change, negative = cytotoxicity” value read?
Answer: 3.11%

Question: Which “activity change, negative = cytotoxicity” value does the source give for `C=CCCC(=O)O` here?
Answer: -3.35%

Question: With `Brc1ccccc1-c1ccccc1` as the compound, how does the “activity change, negative = cytotoxicity” value read?
Answer: -6.28%

Question: For `CC1(C)CCC[C@]2(C)[C@H]3CCO[C@]3(C)CC[C@@H]12`, which “activity change, negative = cytotoxicity” value is on record?
Answer: 0.0466%

Question: For `C[C@H]1COc2c(C3(N)CC3)c(F)cc3c(=O)c(C(=O)O)cn1c23`, which “activity change, negative = cytotoxicity” value is on record?
Answer: 5.74% [at 42.5 µM]

Question: Which “activity change, negative = cytotoxicity” value does the source give for `O=C(NCC(O)CO)c1c(I)c(C(=O)NCC(O)CO)c(I)c(N(CCO)C(=O)CO)c1I` (stereo not given) here?
Answer: 14.1% [at 42.5 µM]

Question: With `CO/N=C(/C(=O)N[C@@H]1C(=O)N2C(C(=O)O)=C(Cn3nnc(C)n3)CS[C@H]12)c1csc(N)n1` as the compound, how does the “activity change, negative = cytotoxicity” value read?
Answer: 9.44% [at 42.5 µM]

Question: For `CC(=O)Nc1ccc(OC(=O)c2ccccc2OC(C)=O)cc1`, which “activity change, negative = cytotoxicity” value is on record?
Answer: -4.14% [at 42.5 µM]

Question: For `O=C(O)c1ccccc1-c1ccc(C(F)(F)F)cc1`, which “activity change, negative = cytotoxicity” value is on record?
Answer: 6.8% [at 42.5 µM]

Question: With `CCN1CCN(C(=O)N[C@@H](C(=O)N[C@@H]2C(=O)N3C(C(=O)O)=C(CSc4nnnn4C)CS[C@H]23)c2ccc(O)cc2)C(=O)C1=O` as the compound, how does the “activity change, negative = cytotoxicity” value read?
Answer: -0.262% [at 42.5 µM]

Question: Which “activity change, negative = cytotoxicity” value does the source give for `CC(CO)(CO)CO` here?
Answer: -0.828%

Question: Which “activity change, negative = cytotoxicity” value does the source give for `CC(C)CCCCCCOC(=O)C1CCCCC1C(=O)OCCCCCCC(C)C` (stereo not given) here?
Answer: 4.84%

Question: Which “activity change, negative = cytotoxicity” value does the source give for `O=[N+]([O-])c1cccc(Cl)c1Cl` here?
Answer: -0.133%

Question: With `COC(=O)c1cc(Cl)ccc1[N+](=O)[O-]` as the compound, how does the “activity change, negative = cytotoxicity” value read?
Answer: -0.982%

Question: For `C[C@](N)(Cc1ccc(O)cc1)C(=O)O`, which activity change, negative = cytotoxicity is on record?
Answer: 5.45% [at 8.39 µM]

Question: Which “activity change, negative = cytotoxicity” value does the source give for `COCCOc1cc2cc(C(=O)NC3CCN(C(C)C)CC3)n(CC(=O)Nc3ccc(Cl)cn3)c2cn1` here?
Answer: -13.9%

Question: With `O=C(O)COc1ccc2ccccc2c1` as the compound, how does the “activity change, negative = cytotoxicity” value read?
Answer: -1.22%

Question: With `ClC(Cl)(Cl)c1ccc(C(Cl)(Cl)Cl)cc1` as the compound, how does the “activity change, negative = cytotoxicity” value read?
Answer: 2.66%

Question: Which “activity change, negative = cytotoxicity” value does the source give for `Nc1cc(N)cc(C(=O)O)c1` here?
Answer: -3.02%

Question: For `NC(Cc1ccc(F)cc1)C(=O)O` (stereo not given), which activity change, negative = cytotoxicity is on record?
Answer: 2.68% [at 8.39 µM]

Question: With `CCC/C=C(\C=O)CC` as the compound, how does the “activity change, negative = cytotoxicity” value read?
Answer: 0.54%

Question: With `CCCCO` as the compound, how does the “activity change, negative = cytotoxicity” value read?
Answer: 2.71%

Question: Which “activity change, negative = cytotoxicity” value does the source give for `COc1cccc(N)c1` here?
Answer: -0.926%

Question: For `O=C1NCC2(CCN(CCc3ccccc3)CC2)O1`, which “activity change, negative = cytotoxicity” value is on record?
Answer: 0.433% [at 42.5 µM]

Question: Which “activity change, negative = cytotoxicity” value does the source give for `CCOCC(C)O` (stereo not given) here?
Answer: 1.81%

Question: With `O=S(=O)(O)c1cc(Cl)c(Cl)cc1Cl` as the compound, how does the “activity change, negative = cytotoxicity” value read?
Answer: -0.958%

Question: For `COC(=O)/C=C/C(C)=C\C=C\C(C)=C\C=C\C=C(C)\C=C\C=C(C)\C=C\C(=O)O`, which “activity change, negative = cytotoxicity” value is on record?
Answer: -1.59%

Question: Which “activity change, negative = cytotoxicity” value does the source give for `CC(C)C=O` here?
Answer: 1.89%

Question: Which “activity change, negative = cytotoxicity” value does the source give for `Cc1ncc([N+](=O)[O-])n1CC(O)CCl` (stereo not given) here?
Answer: -3.21% [at 42.5 µM]

Question: Which “activity change, negative = cytotoxicity” value does the source give for `OCCOc1cccc(OCCO)c1` here?
Answer: 0.158%

Question: For `CSC(=O)c1cccc2nnsc12`, which “activity change, negative = cytotoxicity” value is on record?
Answer: 12.2%

Question: Which “activity change, negative = cytotoxicity” value does the source give for `Cc1ccc(Cl)c(Nc2ccccc2C(=O)O)c1Cl` here?
Answer: -12.1% [at 42.5 µM]
